PolyA inh: yeast polyadenylation inhibition; S. cerevisiae SKY197-pL101 polyadenylation reporter, beta-gal luminescence; efflux-impaired pdr1/pdr3 knockout yeast; score 100 = 6 SD above DMSO; activity score, % at 12 µM; 300,000 tested, 0.02% active;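 active means lowest replicate activity score at least 50, where 100 means six control SD above control mean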;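 further: yeast exposed to compound for 9 h at 30 °C; higher score means more reporter readthrough which indicates perturbed polyadenylation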
Platelet DG rel: modulates dense granule release in human platelets; human platelet-rich plasma, SFLLRN dense granule ATP release, luminescence; inhibition, %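 (compounds screened at 7.5 µM in platelet-rich plasma)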; 300,000 tested, 0.22% active;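 active means mean replicate score, as percent of positive control, at or above 50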
AHR act: human AHR activation; AHR-responsive luciferase reporter cells, luminescence; activation, % at 5 µM; 320,000 tested, 2.5% active; P35869; in the data active means activation above about 47%;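 further: 0% = vehicle wells and 100% = reference agonist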
pCIP destab: p/CIP protein destabilization; Q05BA5; F442A p/CIP-EGFP cells, EGFP fluorescence, 16 h; decrease of EGFP signal, % at 10 µM; 290,000 tested, 0.01% active; AID 1984;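 active means EGFP signal decrease of at least 30% at 10 µM or well 3 SD below plate mean, unless failing retest; inactive means the rest, including hits failing retest or dose response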
Target sequence (Q05BA5 1-1403): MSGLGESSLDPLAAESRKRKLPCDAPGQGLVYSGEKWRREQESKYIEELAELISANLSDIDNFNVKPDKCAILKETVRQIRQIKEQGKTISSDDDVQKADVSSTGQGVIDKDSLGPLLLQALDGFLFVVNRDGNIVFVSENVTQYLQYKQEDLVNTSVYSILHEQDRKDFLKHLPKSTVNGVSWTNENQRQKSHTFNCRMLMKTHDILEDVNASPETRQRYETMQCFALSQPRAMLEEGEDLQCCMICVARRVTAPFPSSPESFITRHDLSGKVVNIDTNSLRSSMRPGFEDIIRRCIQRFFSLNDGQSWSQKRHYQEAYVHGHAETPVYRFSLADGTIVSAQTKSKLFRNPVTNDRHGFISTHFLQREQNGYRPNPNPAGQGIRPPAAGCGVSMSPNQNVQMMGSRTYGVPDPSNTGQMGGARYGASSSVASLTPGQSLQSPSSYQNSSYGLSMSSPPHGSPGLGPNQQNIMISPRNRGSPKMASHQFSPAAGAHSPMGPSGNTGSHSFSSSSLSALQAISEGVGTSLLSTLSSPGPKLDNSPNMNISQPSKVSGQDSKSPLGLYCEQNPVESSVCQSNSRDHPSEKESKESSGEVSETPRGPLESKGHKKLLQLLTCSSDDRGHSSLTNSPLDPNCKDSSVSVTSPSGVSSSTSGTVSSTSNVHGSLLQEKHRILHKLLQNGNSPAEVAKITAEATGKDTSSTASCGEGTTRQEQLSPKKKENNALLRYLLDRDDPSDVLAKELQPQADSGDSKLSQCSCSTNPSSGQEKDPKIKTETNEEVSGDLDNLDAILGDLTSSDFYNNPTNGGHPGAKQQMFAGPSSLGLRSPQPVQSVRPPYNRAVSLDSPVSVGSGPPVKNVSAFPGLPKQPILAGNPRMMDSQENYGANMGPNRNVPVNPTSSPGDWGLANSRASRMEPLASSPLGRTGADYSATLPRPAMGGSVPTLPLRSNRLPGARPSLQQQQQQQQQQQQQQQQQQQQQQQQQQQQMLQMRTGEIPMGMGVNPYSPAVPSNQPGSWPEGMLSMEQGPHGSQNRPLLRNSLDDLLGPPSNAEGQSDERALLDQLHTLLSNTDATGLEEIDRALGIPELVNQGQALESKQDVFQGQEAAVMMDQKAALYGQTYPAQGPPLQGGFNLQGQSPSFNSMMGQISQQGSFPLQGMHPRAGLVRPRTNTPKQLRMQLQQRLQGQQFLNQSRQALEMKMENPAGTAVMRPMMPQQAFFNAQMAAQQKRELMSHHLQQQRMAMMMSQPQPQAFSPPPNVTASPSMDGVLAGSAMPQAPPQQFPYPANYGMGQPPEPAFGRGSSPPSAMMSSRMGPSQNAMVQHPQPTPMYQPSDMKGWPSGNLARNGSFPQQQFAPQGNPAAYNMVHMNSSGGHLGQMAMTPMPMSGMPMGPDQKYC
HIF activator: HIF pathway transcriptional activation; U2OS HRE-luciferase reporter, luminescence; normalized: DMSO 0%, desferrioxamine 100%; activation, % at 7.5 µM (by protocol); 300,000 tested, 0.32% active;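 active means mean activation of at least 10% of the iron chelator positive control signal, with at least half of replicates also reaching 10%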
* marks the source's active call; other numbers are inactive results; ? = inconclusive; / = no result given. A selection: hits, their analogues and other compounds. The true share with any hit is near 2.8%.

SMILES	PolyA inh	Platelet DG rel	AHR act	pCIP destab	HIF activator
CCOC(=O)c1c(C)[nH]c(C(=O)OCc2ccccc2F)c1C	-11	0	13	-7	11*
COc1ccccc1NC(=S)NC(=O)c1ccc(-c2ccc(Cl)cc2)o1	1	3	10	-10	0
O=C(N/N=C\C=C\c1ccc2c(c1)OCO2)c1cccnc1	/	-1	68*	-20	0
CCC(C)Nc1nc(-c2ccc3c(c2)NC(=O)CO3)cs1 (stereo unspecified)	3	-5	63*	0	0
Cn1ccnc1SCC(=O)Nc1ccc2c(c1)OC(F)(F)O2	-5	?	-2	-22	2
NC(=O)C1CCN(c2nc(-c3ccccc3Br)cs2)CC1	/	/	65*	/	/
OCCNc1nc(Nc2ccccc2)nc(Nc2ccccc2)n1	-6	9	48*	-3	0
O=C(NCc1cccs1)C1CC(=O)N(C2CCCC2)C1 (stereo unspecified)	32	-9	-1	-10	214*
Cc1cc(C)cc(N=C2NC(=O)/C(=C/c3cccs3)S2)c1	-24	4	56*	-15	0
O=C(Nc1ccccn1)c1ccc(C(=O)Nc2ccccn2)cc1	5	11	2	15	0
Cc1ccc(NC(=O)c2sccc2C)nc1	-13	52*	12	-4	1
COc1ccccc1N/C(N)=N/c1nc(C(F)(F)F)cc(=O)[nH]1	-6	1	50*	-5	0
COc1cc2c(cc1OC)-c1c(OC)c(OC)cc3ccnc(c13)C2=O	8	2	48*	-29	0
COc1cc(OC)cc(C(=O)/C=C2\Sc3ccccc3N2C)c1	-38	2	-3	0	2
COc1ccc(CCNC(=O)C(C)n2nc(C)c3c(C)n(-c4ccc(C)cc4)nc3c2=O)c(OC)c1 (stereo unspecified)	27	-11	-3	-28	0
CC(=O)c1cccc(NC(=O)CSC(=O)c2ccccc2)c1	-9	-4	-1	-2	30*
COc1c(O)ccc(/C=C(\C#N)c2nc3ccccc3[nH]2)c1[N+](=O)[O-]	-1	-10	50*	14	1
O=C(Nc1ccon1)Nc1ccc(F)cc1F	-7	-3	0	-3	0
CC(C)c1ccc(NC(=O)CCc2ccccc2)cc1	6	-3	9	-6	12*
CC(=O)c1ccc2c3c(cccc13)C(=O)N(CCc1ccccc1)C2=O	-8	-1	72*	-14	4
COc1cc2ccccc2cc1C(=O)Nc1ccc(Cl)cn1	13	3	53*	-7	4
c1ccc2sc(-c3ccc4c(c3)OCO4)nc2c1	/	/	65*	-4	/
N#C/C(=N/Nc1ccc(OC(F)(F)F)cc1)C(N)=S	-5	-1	54*	0	0
COc1cc(/C=N/NC(N)=S)ccc1OCC(=O)Nc1ccc(C)c(C)c1	-6	1	38	-26	0
COc1ccc(C)cc1NC(=O)CNC(C)C(=O)Nc1cc(Cl)ccc1Cl (stereo unspecified)	7	-3	7	-2	0
SMILES	PolyA inh	Platelet DG rel	AHR act	pCIP destab	HIF activator
COC(=O)c1ccc(/C=C/c2nc3ccccc3c(=O)[nH]2)cc1	-6	63*	0	-1	1
CNc1nc(Nc2ccc([N+](=O)[O-])cc2)nc(OCC(F)(F)F)n1	6	1	62*	-7	-1
CC(=O)c1ccc(S(=O)(=O)N2CCN(CC(=O)NC(=O)NC3CCCCC3)CC2)cc1	/	/	-1	/	/
C=CCn1cnc2c(nnn2-c2ccc(Cl)cc2)c1=O	-6	-3	84*	-5	0
COc1ccc(-c2cn(-c3cccc(C)c3)c(=O)[nH]2)cc1OC	0	-2	7	-5	1
Cc1nn(C)c(C)c1/C=N/N=C1\CCC2C3CCc4cc(O)ccc4C3CCC12C (stereo unspecified)	8	-4	-1	-8	-1
Cc1cc2n(n1)C(c1ccc(N(C)C)cc1)Nc1ccccc1-2 (stereo unspecified)	3	-15	82*	6	3
Cc1ccc(OCCN(C)C(=O)C2CCC(=O)N(CCCN3CCCC3=O)C2)cc1 (stereo unspecified)	1	-6	1	6	0
CC1=NN(C(N)=S)C(=O)C1N=Nc1ccc(C)cc1C (stereo unspecified)	-5	-21	67*	3	2
CN1CCc2c(sc(/N=C/c3ccco3)c2C(N)=O)C1	1	0	15	-7	0
COc1ccc(OC)c(Nc2nc(NCCC(C)C)nc(N)c2[N+](=O)[O-])c1	-11	1	20	3	?
